Laboratory results from PMC5540273 (PLoS ONE, 2017).

How the values were obtained:
Details in all cases: concentration: 1 μM, replicates: in singlicate; n = 1
PKAC-alpha = system: T1, PKAC-alpha
T1 construct: gene PRKACA

PKAC-beta = system: T2, PKAC-beta
T2 construct: gene PRKACB

PKMYT1 = system: PKMYT1
PKN1 = system: PKN1
PKN2 = system: PKN2
PLK1 = system: PLK1
PLK2 = system: PLK2
PLK3 = system: PLK3
PLK4 = system: PLK4
PRKCD = system: PRKCD
PRKCE = system: PRKCE
PRKCH = system: PRKCH
PRKCI = system: PRKCI
PRKCQ = system: PRKCQ
PRKD1 = system: PRKD1
PRKD2 = system: PRKD2
PRKD3 = system: PRKD3
PRKG1 = system: PRKG1
PRKG2 = system: PRKG2
PRKR = system: T3, PRKR
T3 construct: gene EIF2AK2
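Also: KINOMEscan kinase panel screen.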

Row | SMILES | %Inh (PKAC-alpha) | %Inh (PKAC-beta) | %Inh (PKMYT1) | %Inh (PKN1) | %Inh (PKN2) | %Inh (PLK1) | %Inh (PLK2) | %Inh (PLK3) | %Inh (PLK4) | %Inh (PRKCD) | %Inh (PRKCE) | %Inh (PRKCH) | %Inh (PRKCI) | %Inh (PRKCQ) | %Inh (PRKD1) | %Inh (PRKD2) | %Inh (PRKD3) | %Inh (PRKG1) | %Inh (PRKG2) | %Inh (PRKR)
1 | CCS(=O)c1ccc(-c2coc3ccc(-c4nnc(C)o4)cc23)cc1 (centres unmarked) | 0% | 18% | 0% | 0% | 16% | 0% | 0% | 14% | 5% | 4% | 0% | 0% | 0% | 14% | 0% | 0% | 0% | 21% | 9% | 0%
2 | COc1cccc(-n2cnc3c(N)ncnc32)c1 [SKF-97416] | 11% | 20% | 10% | 0% | 24% | 58% | 43% | 18% | 21% | 6% | 33% | 0% | 25% | 1% | 0% | 0% | 0% | 19% | 14% | 13%
3 | COc1cc(Nc2nccc(N3CCC(NC(=O)C4COc5ccccc5O4)C3)n2)cc(OC)c1OC (centres unmarked) [GSK1379761] | 4% | 0% | 5% | 0% | 7% | 13% | 0% | 0% | 9% | 18% | 3% | 4% | 0% | 0% | 0% | 10% | 0% | 0% | 3% | 13%
4 | Cc1cccc(-c2cc(-c3c[nH]nc3-c3ccccn3)ccn2)c1 [GW679395] | 0% | 0% | 1% | 0% | 0% | 0% | 0% | 0% | 0% | 0% | 13% | 0% | 4% | 35% | 57% | 48% | 22% | 0% | 0% | 0%
5 | COc1cc2ncn(-c3cc(OCCCc4ccccc4)c(C(N)=O)s3)c2cc1OC [GSK205189] | 0% | 5% | 0% | 0% | 16% | – | 98.2% | 92.3% | 0% | 0% | 0% | 0% | 13% | 19% | 0% | 23% | 0% | 0% | 0% | 0%
6 | Cc1nn2c(=O)cc(N3CCOCC3)nc2n1Cc1cccc(Cl)c1Cl [GSK2342769] | 7% | 7% | 1% | 36% | 0% | 5% | 0% | 0% | 0% | 0% | 0% | 21% | 5% | 19% | 20% | 0% | 16% | 0% | 0% | 0%
7 | CCCC(=O)Nc1n[nH]c2ncc(-c3cccc4ccccc34)cc12 [SB-642057] | 0% | 0% | 22% | 19% | 0% | 0% | 0% | 1% | 13% | 0% | 16% | 16% | 15% | 0% | 0% | 14% | 0% | 7% | 0% | 29%
8 | CN1C(=O)C(Nc2cc(Cl)c(O)c(Cl)c2)=C(c2ccc(Cl)cc2)C1=O [SB-404321] | 0% | 0% | 0% | 0% | 0% | 0% | 0% | 0% | 0% | 0% | 0% | 0% | 3% | 0% | 54% | 0% | 0% | 0% | 0% | 4%
9 | C[C@@H]1CC[C@H](C(=O)NC2CCCCC2)CN1c1cc(-c2ccc3c(N)n[nH]c3c2)nc(N)n1 [GSK2291363] | 32% | 18% | 6% | 0% | 0% | 8% | 0% | 0% | 0% | 8% | 14% | 34% | 37% | 34% | 0% | 12% | 26% | 17% | 0% | 14%
10 | CCC(=O)c1c(-c2ccccc2)c2cc(Cl)ccc2c(=O)n1Cc1cc(S(C)(=O)=O)n(CC(N)=O)n1 | 0% | 0% | 0% | 1% | 8% | 0% | 0% | 0% | 0% | 6% | 0% | 80% | 12% | 0% | 0% | 0% | 0% | 0% | 0% | 0%
11 | Cn1c(=O)c(F)c(Nc2ccc(I)cc2F)c2c(=O)n(OC[C@H](O)CO)cnc21 | 10% | 35% | 0% | 0% | 0% | 14% | 0% | 0% | 4% | 4% | 0% | 0% | 34% | 6% | 0% | 0% | 0% | 8% | 7% | 0%
12 | CCC(=O)c1c(-c2ccccc2)c2cc(Cl)ccc2c(=O)n1Cc1ccc(C(=O)O)cc1 | 0% | 0% | 1% | 0% | 0% | 0% | 7% | 0% | 0% | 0% | 0% | 0% | 0% | 9% | 0% | 6% | 0% | 0% | 0% | 0%
13 | COc1cc2nccc(Nc3cccc(Oc4ccccc4)c3)c2cc1OC.Cl [GW284543] | 0% | 10% | 0% | 0% | 0% | 0% | 0% | 0% | 0% | 5% | 0% | 0% | 18% | 1% | 0% | 0% | 31% | 3% | 0% | 0%
14 | Cc1nnc(-c2ccc(C)c(-c3ccc(C(=O)O)cc3)c2)o1 [GW608005] | 0% | 0% | 0% | 28% | 0% | 0% | 0% | 0% | 0% | 0% | 0% | 0% | 0% | 5% | 0% | 0% | 19% | 0% | 0% | 0%
15 | O=c1cc(N2CCOCC2)nc2n(Cc3ccc(F)c(Cl)c3)ccn12 [GSK2297099] | 0% | 0% | 10% | 11% | 0% | 54% | 0% | 6% | 0% | 0% | 0% | 12% | 0% | 26% | 0% | 0% | 12% | 0% | 0% | 15%
16 | COc1ccc(-c2coc3ccc(-c4nnc(SCc5cccc(C#N)c5)o4)cc23)cc1 | 11% | 0% | 0% | 32% | 0% | 0% | 11% | 12% | 18% | 12% | 0% | 0% | 0% | 31% | 0% | 23% | 0% | 0% | 21% | 0%
17 | Cc1ccc(Oc2ccc(Nc3ncnc4cc[nH]c34)cc2C)cn1 | 19% | 0% | 8% | 50% | 0% | 50% | 12% | 11% | 20% | 5% | 0% | 27% | 7% | 9% | 0% | 2% | 8% | 0% | 23% | 8%
18 | CCCNC(=O)Nc1ccc(Oc2ncnc3ccn(C)c23)cc1 | 0% | 0% | 0% | 0% | 0% | 0% | 28% | 15% | 18% | 33% | 3% | 13% | 0% | 22% | 0% | 0% | 0% | 0% | 0% | 0%
19 | O=C(Nc1n[nH]c2cc(-c3ccccc3F)ccc12)C1CC1 [SB-733371] | 0% | 20% | 0% | 0% | 14% | 0% | 0% | 3% | 9% | 0% | 21% | 0% | 0% | 0% | 0% | 0% | 0% | 0% | 0% | 0%
20 | O=C(NCc1cccs1)c1cc(C(=O)c2c(Cl)cccc2Cl)c[nH]1 [GW823670] | 6% | 3% | 0% | 0% | 0% | 0% | 0% | 0% | 0% | 0% | 9% | 0% | 0% | 0% | 35% | 3% | 13% | 0% | 0% | 0%
21 | Nc1n[nH]c2nnc(-c3ccccc3)c(-c3ccccc3)c12 [GW554060] | 0% | 16% | 0% | 20% | 3% | 8% | 0% | 0% | 0% | 3% | 15% | 14% | 16% | 12% | 0% | 0% | 17% | 0% | 0% | 0%
22 | CCC(=O)c1c(-c2ccccc2)c2cc(Cl)ccc2c(=O)n1Cc1cc(C(=O)NC2CC2)n(C)n1 | 0% | 0% | 5% | 0% | 0% | 0% | 2% | 7% | 10% | 8% | 20% | 0% | 0% | 41% | 0% | 3% | 0% | 0% | 0% | 0%
23 | Nc1nc(N)c2nc(-c3ccccc3)[nH]c2n1 [SKF-12778] | 7% | 9% | 2% | 43% | 23% | 0% | 0% | 0% | 0% | 11% | 4% | 0% | 36% | 40% | 40% | 9% | 0% | 12% | 0% | 0%
24 | FC(F)(F)c1ccc(-c2ncn(CCCN3CCOCC3)c2-c2ccncc2)cc1 [SB-217780] | 0% | 10% | 0% | 43% | 48% | 5% | 0% | 0% | 3% | 87% | 35% | 0% | 19% | 30% | 0% | 0% | 0% | 29% | 25% | 0%
25 | COc1ccc(-c2cc3c(C)nc(N)nc3n([C@H]3CC[C@H](O)CC3)c2=O)cn1 | 0% | 0% | 32% | 0% | 10% | 0% | 0% | 0% | 0% | 0% | 36% | 0% | 0% | 0% | 3% | 0% | 0% | 0% | 0% | 0%
26 | COC(=O)c1c(-c2ccccc2)c2cc(Br)ccc2c(=O)n1Cc1ccc(NC(=O)CCC(=O)O)cc1 | 33% | 0% | 10% | 0% | 0% | 0% | 14% | 5% | 15% | 0% | 0% | 7% | 0% | 21% | 0% | 0% | 0% | 0% | 0% | 0%
27 | CCC(=O)c1c(-c2ccccc2)c2cc(Cl)ccc2c(=O)n1Cc1cc(S(C)(=O)=O)n(CC(F)F)n1 | 0% | 0% | 0% | 0% | 0% | 0% | 24% | 13% | 0% | 9% | 0% | 6% | 0% | 8% | 0% | 0% | 0% | 0% | 0% | 0%
28 | Cc1cc(Nc2nc(-c3cccc(C)n3)nc3ccccc23)ccn1 [GW872411] | 0% | 0% | 24% | 0% | 0% | 0% | 0% | 1% | 0% | 8% | 0% | 0% | 0% | 0% | 99.4% | 99.9% | 76% | 14% | 0% | 0%
29 | COC(=O)c1c(-c2ccccc2)c2cc(Br)ccc2c(=O)n1Cc1ccc(S(C)(=O)=O)cc1 | 11% | 0% | 0% | 1% | 0% | 0% | 17% | 15% | 32% | 0% | 1% | 4% | 0% | 37% | 0% | 0% | 0% | 0% | 8% | 0%
30 | Nc1nc(-c2ccccc2F)c(-c2ccnc3ccccc23)s1 [GW560459] | 0% | 3% | 0% | 3% | 0% | 2% | 0% | 0% | 0% | 0% | 17% | 11% | 13% | 0% | 0% | 0% | 27% | 1% | 0% | 0%
